# From PubChem BioAssay
# Calls of active or inactive are those of the source.
# Experiments:
# [1] = small molecules captured by biotinylated probe aFSTL3 – biochemical, small-molecule microarray, fluorescence 635/667, stem cell growth factor project, primary screen (AID 1064); conditions: higher = more signal;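 note: measures binding of the biotinylated anti-FSTL3 antibody to printed compounds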
# [2] = binders from COS7 lysate, DM2A8 probe, primary screen, torsin A project, cell lysate, small-molecule microarray, fluorescence 635/667 (AID 1065); conditions: higher = more signal, COS7 lysate expressing mutant human TOR1A
# [3] = small molecules captured by biotinylated probe aFGF2 – biochemical, small-molecule microarray, fluorescence 635/667, stem cell growth factor project, primary screen (AID 1067); conditions: higher = more signal;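 note: measures binding of biotinylated aFGF2 protein to printed compounds on slides; z-score merges feature fluorescence and signal-to-noise across triplicate slides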
# [4] = small molecules captured by biotinylated probe aFGF10 – biochemical, small-molecule microarray, fluorescence 635/667, stem cell growth factor project, primary screen (AID 1071); conditions: higher = more signal;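 note: score merges 667 nm spot intensity and signal to noise from triplicate slides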
# [5] = target: Neurogenic locus notch homolog protein 2 (Homo sapiens) (UniProt Q04721); test: small molecules binding Notch2 protein – biochemical, small-molecule microarray, 635 nm fluorescence, stem cell growth factors, primary screen (AID 1073); conditions: higher = more signal
# Sequence of Neurogenic locus notch homolog protein 2 (Homo sapiens) (Q04721 whole entry, looked up, canonical isoform): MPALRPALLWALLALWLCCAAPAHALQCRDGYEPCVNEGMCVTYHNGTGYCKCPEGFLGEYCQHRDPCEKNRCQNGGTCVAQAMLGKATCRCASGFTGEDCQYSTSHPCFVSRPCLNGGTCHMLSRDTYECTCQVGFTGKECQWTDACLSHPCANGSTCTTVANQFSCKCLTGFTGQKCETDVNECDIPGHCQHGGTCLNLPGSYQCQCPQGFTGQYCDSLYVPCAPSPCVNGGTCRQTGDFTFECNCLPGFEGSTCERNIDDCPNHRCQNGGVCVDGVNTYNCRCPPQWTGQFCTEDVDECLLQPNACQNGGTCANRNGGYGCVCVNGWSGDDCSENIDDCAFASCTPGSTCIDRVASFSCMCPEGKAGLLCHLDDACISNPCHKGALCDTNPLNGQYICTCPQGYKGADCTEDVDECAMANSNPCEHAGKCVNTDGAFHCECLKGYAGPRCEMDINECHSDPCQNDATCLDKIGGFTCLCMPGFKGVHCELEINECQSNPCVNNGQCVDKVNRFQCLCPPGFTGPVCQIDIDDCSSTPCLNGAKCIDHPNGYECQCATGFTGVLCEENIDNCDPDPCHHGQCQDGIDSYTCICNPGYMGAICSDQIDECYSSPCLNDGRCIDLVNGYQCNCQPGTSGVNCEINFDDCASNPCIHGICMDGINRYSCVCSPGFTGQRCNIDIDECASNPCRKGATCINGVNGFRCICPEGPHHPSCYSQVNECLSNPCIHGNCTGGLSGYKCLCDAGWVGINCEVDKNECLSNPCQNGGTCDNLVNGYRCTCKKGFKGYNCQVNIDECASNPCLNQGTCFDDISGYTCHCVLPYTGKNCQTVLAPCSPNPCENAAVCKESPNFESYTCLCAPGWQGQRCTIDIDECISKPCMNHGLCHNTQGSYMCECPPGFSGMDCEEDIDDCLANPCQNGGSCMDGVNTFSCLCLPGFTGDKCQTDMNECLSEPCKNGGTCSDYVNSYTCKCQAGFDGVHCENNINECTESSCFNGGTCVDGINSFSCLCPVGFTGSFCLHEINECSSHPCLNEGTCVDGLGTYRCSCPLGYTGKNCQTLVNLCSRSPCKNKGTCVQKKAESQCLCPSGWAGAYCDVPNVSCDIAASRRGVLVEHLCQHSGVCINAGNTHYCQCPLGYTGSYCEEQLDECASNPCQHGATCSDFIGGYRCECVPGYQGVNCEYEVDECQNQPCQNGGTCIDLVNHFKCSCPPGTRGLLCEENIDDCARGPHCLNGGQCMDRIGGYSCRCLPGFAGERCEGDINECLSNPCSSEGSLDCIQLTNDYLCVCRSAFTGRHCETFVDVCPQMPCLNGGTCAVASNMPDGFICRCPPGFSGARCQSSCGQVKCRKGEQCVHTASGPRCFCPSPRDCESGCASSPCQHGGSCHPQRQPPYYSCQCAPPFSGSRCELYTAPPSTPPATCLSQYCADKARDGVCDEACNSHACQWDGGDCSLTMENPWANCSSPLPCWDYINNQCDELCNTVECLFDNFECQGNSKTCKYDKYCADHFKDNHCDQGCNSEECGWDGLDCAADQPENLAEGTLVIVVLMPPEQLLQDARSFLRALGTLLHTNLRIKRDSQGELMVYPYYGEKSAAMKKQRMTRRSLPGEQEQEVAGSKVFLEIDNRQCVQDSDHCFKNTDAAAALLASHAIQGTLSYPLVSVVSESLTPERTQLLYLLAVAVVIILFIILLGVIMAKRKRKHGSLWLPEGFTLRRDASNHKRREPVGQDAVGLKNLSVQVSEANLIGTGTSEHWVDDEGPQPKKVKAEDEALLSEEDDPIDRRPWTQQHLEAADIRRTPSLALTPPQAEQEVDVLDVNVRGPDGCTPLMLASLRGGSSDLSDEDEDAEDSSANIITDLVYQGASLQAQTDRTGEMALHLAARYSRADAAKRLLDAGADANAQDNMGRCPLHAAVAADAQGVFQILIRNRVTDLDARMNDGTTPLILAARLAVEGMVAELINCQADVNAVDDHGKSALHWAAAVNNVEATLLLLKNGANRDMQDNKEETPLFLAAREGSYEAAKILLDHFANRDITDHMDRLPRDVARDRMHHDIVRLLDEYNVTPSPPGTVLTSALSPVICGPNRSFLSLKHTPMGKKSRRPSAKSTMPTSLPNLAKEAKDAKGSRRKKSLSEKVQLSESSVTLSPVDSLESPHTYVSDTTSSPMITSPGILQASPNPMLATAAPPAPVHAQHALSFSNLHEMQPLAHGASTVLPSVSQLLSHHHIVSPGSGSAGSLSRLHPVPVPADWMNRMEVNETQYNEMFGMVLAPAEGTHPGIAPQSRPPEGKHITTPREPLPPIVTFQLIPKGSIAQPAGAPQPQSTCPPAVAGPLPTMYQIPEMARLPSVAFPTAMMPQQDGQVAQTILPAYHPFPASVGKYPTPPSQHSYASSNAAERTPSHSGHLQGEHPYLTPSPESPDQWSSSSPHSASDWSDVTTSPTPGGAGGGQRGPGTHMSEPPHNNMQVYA
# [6] = target: Pro-neuregulin-1, membrane-bound isoform (Homo sapiens) (UniProt Q02297); test: small molecules binding neuregulin-1 protein – biochemical, small-molecule microarray, fluorescence 635/667, psychiatric disease protein project, primary screen (AID 1075); conditions: NRG1 binding, 635 nm fluorescence, higher = more signal;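 note: score combines 667 nm spot fluorescence with signal to noise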
# [7] = tested on: Neuregulin-1 EGF-like domain; test: small molecules binding NRG1 EGF domain – biochemical, small-molecule microarray, 635 nm fluorescence, primary screen (AID 1081); conditions: higher = more signal;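 note: binding of the protein to compounds printed on small-molecule microarray slides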
# [8] = FRG1 expression reporter modulators in myotubes – cell-based, C2C12 myotubes, firefly/Renilla luciferase, luminescence, FRG1 inhibition for FSHD, primary screen (AID 1084); conditions: FRG1 promoter luciferase, higher = more signal, called active from +8 up or from −8 down
# [9] = small molecules captured by biotinylated probe aFST – biochemical, small-molecule microarray, fluorescence 635/667, stem cell growth factor project, primary screen (AID 1086); conditions: higher = more signal;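 note: score merges 667 nm fluorescence with signal-to-noise of each printed compound spot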
# [10] = binders of probe aHhip on microarray, primary screen, stem cell growth factor project, biochemical, small-molecule microarray, fluorescence 635/667 (AID 1087); conditions: higher = more signal;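 note: score merges spot fluorescence at 667nm with spot signal to noise ratio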
# [11] = tested on: PRMT1 (protein arginine N-methyltransferase 1); test: small molecules binding arginine methyltransferase PRMT1 – biochemical, small-molecule microarray, 635 nm fluorescence, primary screen (AID 1088); conditions: higher = more signal;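 note: binding of Prmt1 protein to compounds spotted on small-molecule microarray slides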
# [12] = growth effects on S. cerevisiae YJM789 – YJM789 clinical isolate, OD600, 24 h, basal, primary screen (AID 1089); conditions: higher = more signal, called active from +8 up or from −8 down;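 note: growth of clinical yeast isolate S. cerevisiae YJM 789 seeded 1000 cells per well; test concentration not given here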
# [13] = S. pombe growth modifiers, basal conditions – strain 972, OD600, 24 h, no modulator, primary screen (AID 1090);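 note: basal condition with compound alone and no growth modifier present; test concentration not given here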; conditions: S. pombe 972 growth, higher = more signal, called active from +8 up or from −8 down
# [14] = budding yeast growth modifiers under rapamycin – strain BY4716, OD600, 96 h, primary screen (AID 1091); note: test concentration not given here; conditions: S. cerevisiae BY4716 + rapamycin, higher = more signal, called active from +8 up or from −8 down
# [15] = target: Torsin-1A-interacting protein 2 (Homo sapiens) (UniProt Q8NFQ8); test: small molecules binding lysate-expressed LULL1 – cell lysate, human LULL1 lysate, 635/667 nm fluorescence, primary screen (AID 1092); conditions: small-molecule microarray, hLULL1 lysate binding, 635 nm fluorescence; higher = more signal;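 note: probe is lysate of COS7 cells overexpressing human LULL1; score merges per-feature 667 nm fluorescence with signal-to-noise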
# [16] = optical density change of DRC41 E. coli – strain DRC41, OD650, 24 h, E. coli filamentation project, primary screen (AID 1093);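 note: MC1000 strain lacking acrAB efflux and sulA so SOS filamentation is blocked; test concentration not given here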; conditions: E. coli DRC41 growth, higher = more signal, called active from +8 up or from −8 down
# [17] = probe aLefty2 binding to arrayed compounds – biochemical, biotinylated probe, 635/667 nm fluorescence, primary screen (AID 1094); conditions: small-molecule microarray, higher = more signal;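 note: score merges spot fluorescence near 667 nm with spot signal-to-noise ratio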
# [18] = tested on: Noggin (protein binding on small-molecule microarray); test: small molecules binding Noggin protein – biochemical, 635/667 nm fluorescence, primary screen (AID 1095); conditions: 635 nm fluorescence, higher = more signal;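 note: score merges 667 nm feature fluorescence with signal to noise over triplicate slides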
# [19] = target: Neurogenic locus notch homolog protein 3 (Homo sapiens) (UniProt Q9UM47); test: small molecules binding NOTCH3 protein – biochemical, 635/667 nm fluorescence, primary screen (AID 1096); conditions: small-molecule microarray, 635 nm fluorescence, higher = more signal
# Sequence of Neurogenic locus notch homolog protein 3 (Homo sapiens) (Q9UM47 whole entry, looked up): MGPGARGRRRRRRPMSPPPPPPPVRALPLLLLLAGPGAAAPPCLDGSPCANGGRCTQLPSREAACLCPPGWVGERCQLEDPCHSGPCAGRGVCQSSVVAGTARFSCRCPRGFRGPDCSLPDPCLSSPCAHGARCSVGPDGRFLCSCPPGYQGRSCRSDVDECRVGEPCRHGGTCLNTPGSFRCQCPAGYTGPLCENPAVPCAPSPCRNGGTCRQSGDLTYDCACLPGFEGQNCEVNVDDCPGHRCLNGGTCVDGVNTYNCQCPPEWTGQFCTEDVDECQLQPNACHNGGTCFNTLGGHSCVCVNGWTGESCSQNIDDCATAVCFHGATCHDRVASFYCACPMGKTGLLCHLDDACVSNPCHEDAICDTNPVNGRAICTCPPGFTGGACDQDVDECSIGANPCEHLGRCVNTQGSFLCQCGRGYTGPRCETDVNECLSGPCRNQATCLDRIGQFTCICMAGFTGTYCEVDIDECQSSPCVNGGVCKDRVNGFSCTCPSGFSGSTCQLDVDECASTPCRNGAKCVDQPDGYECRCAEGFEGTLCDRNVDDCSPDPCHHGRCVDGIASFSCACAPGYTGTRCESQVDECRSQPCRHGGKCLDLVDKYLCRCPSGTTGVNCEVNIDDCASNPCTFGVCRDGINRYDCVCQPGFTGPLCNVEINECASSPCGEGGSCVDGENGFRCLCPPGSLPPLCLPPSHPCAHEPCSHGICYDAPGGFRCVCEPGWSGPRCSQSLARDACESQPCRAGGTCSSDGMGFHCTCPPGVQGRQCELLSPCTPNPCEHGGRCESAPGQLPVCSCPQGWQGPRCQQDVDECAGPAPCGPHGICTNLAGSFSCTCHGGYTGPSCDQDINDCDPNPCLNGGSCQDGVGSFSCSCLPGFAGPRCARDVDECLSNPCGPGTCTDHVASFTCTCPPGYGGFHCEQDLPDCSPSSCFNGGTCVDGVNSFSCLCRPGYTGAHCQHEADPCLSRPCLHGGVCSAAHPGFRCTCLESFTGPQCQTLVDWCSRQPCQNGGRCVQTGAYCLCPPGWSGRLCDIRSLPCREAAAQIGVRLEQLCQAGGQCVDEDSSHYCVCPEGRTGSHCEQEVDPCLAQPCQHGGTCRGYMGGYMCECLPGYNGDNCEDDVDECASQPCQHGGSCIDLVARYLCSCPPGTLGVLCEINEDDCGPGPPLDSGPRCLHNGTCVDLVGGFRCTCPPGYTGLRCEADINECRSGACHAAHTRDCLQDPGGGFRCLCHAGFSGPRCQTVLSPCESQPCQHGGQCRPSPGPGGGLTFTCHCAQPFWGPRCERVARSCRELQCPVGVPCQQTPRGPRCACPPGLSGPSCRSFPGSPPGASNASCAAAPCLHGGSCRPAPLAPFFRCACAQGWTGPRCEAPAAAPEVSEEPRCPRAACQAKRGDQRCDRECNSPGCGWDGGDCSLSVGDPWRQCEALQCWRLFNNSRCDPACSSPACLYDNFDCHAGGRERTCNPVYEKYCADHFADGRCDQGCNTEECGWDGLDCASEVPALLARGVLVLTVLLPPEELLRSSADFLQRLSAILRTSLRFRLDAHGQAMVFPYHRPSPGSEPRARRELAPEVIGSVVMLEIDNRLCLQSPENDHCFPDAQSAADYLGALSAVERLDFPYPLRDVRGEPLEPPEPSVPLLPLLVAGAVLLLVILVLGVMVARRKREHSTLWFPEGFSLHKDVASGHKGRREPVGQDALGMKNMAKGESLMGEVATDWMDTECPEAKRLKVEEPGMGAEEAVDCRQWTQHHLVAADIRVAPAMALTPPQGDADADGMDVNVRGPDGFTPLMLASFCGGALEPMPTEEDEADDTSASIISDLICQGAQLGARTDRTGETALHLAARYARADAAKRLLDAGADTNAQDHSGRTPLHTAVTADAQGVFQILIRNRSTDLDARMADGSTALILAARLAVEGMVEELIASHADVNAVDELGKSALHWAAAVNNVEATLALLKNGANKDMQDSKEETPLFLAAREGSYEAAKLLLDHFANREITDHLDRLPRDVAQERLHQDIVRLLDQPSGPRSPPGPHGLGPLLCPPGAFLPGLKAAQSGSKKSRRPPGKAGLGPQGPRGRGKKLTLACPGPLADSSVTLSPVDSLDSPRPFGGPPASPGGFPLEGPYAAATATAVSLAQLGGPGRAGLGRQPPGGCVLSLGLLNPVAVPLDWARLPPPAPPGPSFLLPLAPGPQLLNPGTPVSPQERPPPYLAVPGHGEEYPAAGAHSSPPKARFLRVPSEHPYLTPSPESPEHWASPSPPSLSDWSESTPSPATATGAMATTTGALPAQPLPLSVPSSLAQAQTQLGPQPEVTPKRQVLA
# [20] = probe aEGFR binding to arrayed compounds – biochemical, biotinylated probe, 635/667 nm fluorescence, primary screen (AID 1097); conditions: small-molecule microarray, higher = more signal;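 note: probe is a biotinylated anti-EGFR antibody binding compounds printed on slides; score combines fluorescence near 667 nm and signal to noise of each spot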
structure (smiles),measurement,setting,value
C=C(CCCC)/C(=C/C[C@H](OC(C)=O)c1ccc(CO)o1)c1cnc2ccccc2c1,composite z-score,[1],-0.472
same,composite z-score,[2],0.773
same,composite z-score,[3],-0.0749
same,composite z-score,[4],1.14
same,composite z-score,[5],1.1
same,composite z-score,[6],0.963
same,composite z-score,[7],1.26
same,z-score,[8],0.13 (inactive)
same,composite z-score,[9],0.13
same,composite z-score,[10],0.0505
same,composite z-score,[11],1.43
same,z-score,[12],-0.237 (inactive)
same,z-score,[13],-0.923 (inactive)
same,z-score,[14],1.37 (inactive)
same,composite z-score,[15],1.46
same,z-score,[16],0.111 (inactive)
same,composite z-score,[17],-0.0998
same,composite z-score,[18],1.12
same,composite z-score,[19],1.07
same,composite z-score,[20],0.0324
C=CCNC(=O)[C@@H]1[C@H]2C(=O)O[C@H](c3ccccc3)[C@H](c3ccccc3)N2[C@H](c2ccc(OCCO)cc2)[C@@]12C(=O)Nc1ccccc12,composite z-score,[1],0.511
same,composite z-score,[2],0.0949
same,composite z-score,[3],-0.116
same,composite z-score,[4],0.405
same,composite z-score,[5],0.117
same,composite z-score,[6],1.51
same,composite z-score,[7],1.23
same,z-score,[8],-1.05 (inactive)
same,composite z-score,[9],0.627
same,composite z-score,[10],-0.513
same,composite z-score,[11],1.55
same,z-score,[12],-1.2 (inactive)
same,z-score,[13],0.406 (inactive)
same,z-score,[14],2.21 (inactive)
same,composite z-score,[15],2.46
same,z-score,[16],0.462 (inactive)
same,composite z-score,[17],-0.175
same,composite z-score,[18],1.28
same,composite z-score,[19],1.09
same,composite z-score,[20],-0.197
O=C1OCC=C[C@H]2OC34C=CCN(c5ccc(Cl)cc5)C(=O)[C@H]3N(CCCCCCO)C(=O)[C@@H]4[C@@H]12 (stereo not given in full),composite z-score,[1],1.06
same,composite z-score,[2],-0.793
same,composite z-score,[3],-0.163
same,composite z-score,[4],-0.688
same,composite z-score,[5],-0.737
same,composite z-score,[6],2.26
same,composite z-score,[7],1.53
same,z-score,[8],1.16 (inactive)
same,composite z-score,[9],-0.455
same,composite z-score,[10],-0.271
same,composite z-score,[11],-1.01
same,z-score,[12],-0.88 (inactive)
same,z-score,[13],-1.63 (inactive)
same,z-score,[14],-0.787 (inactive)
same,composite z-score,[15],1.92
same,z-score,[16],0.437 (inactive)
same,composite z-score,[17],-0.0936
same,composite z-score,[18],-1.51
same,composite z-score,[19],-0.464
same,composite z-score,[20],-0.273
CC(c1ccccc1)C(O)C1C=CC2C(=O)NC(=O)C2N1Nc1ccccn1 (stereo not given),composite z-score,[1],0.166
same,composite z-score,[2],-0.0988
same,composite z-score,[3],-0.044
same,composite z-score,[4],0.306
same,composite z-score,[5],1.5
same,composite z-score,[6],0.142
same,composite z-score,[7],1.33
same,z-score,[8],1.14 (inactive)
same,composite z-score,[9],0.421
same,composite z-score,[10],-0.271
same,composite z-score,[11],1.43
same,z-score,[12],0.978 (inactive)
same,z-score,[13],0.704 (inactive)
same,z-score,[14],1.17 (inactive)
same,composite z-score,[15],1.52
same,z-score,[16],-0.88 (inactive)
same,composite z-score,[17],0.136
same,composite z-score,[18],0.361
same,composite z-score,[19],1.12
same,composite z-score,[20],-0.0159
COCCOC(=O)N1C(=O)[C@@]2(c3cc(C#CCCO)ccc31)[C@H](c1ccc(O)cc1)N1[C@H](c3ccccc3)[C@H](c3ccccc3)OC(=O)[C@H]1[C@@H]2C(N)=O,composite z-score,[1],1.04
same,composite z-score,[2],0.751
same,composite z-score,[3],-0.0173
same,composite z-score,[4],0.203
same,composite z-score,[5],-0.982
same,composite z-score,[6],1.08
same,composite z-score,[7],1.42
same,z-score,[8],-0.966 (inactive)
same,composite z-score,[9],0.102
same,composite z-score,[10],0.113
same,composite z-score,[11],1.14
same,z-score,[12],0.253 (inactive)
same,z-score,[13],0.479 (inactive)
same,z-score,[14],0.418 (inactive)
same,composite z-score,[15],1.51
same,z-score,[16],-0.834 (inactive)
same,composite z-score,[17],0.0002
same,composite z-score,[18],-0.243
same,composite z-score,[19],0.213
same,composite z-score,[20],-0.178
CC(C)C[C@@H]1NC(=O)[C@H]2C[C@@H](C(=O)NCCCCCNC(=O)CS)[C@@H](c3cccc(OCCO)c3)N2C1=O,composite z-score,[1],-0.197
same,composite z-score,[2],0.235
same,composite z-score,[3],-0.0474
same,composite z-score,[4],0.387
same,composite z-score,[5],1.25
same,composite z-score,[6],1.03
same,composite z-score,[7],1.31
same,z-score,[8],0.209 (inactive)
same,composite z-score,[9],0.707
same,composite z-score,[10],-0.173
same,composite z-score,[11],1.53
same,z-score,[12],-0.454 (inactive)
same,z-score,[13],-0.267 (inactive)
same,z-score,[14],0.0073 (inactive)
same,composite z-score,[15],3.06
same,z-score,[16],-0.187 (inactive)
same,composite z-score,[17],0.106
same,composite z-score,[18],1.98
same,composite z-score,[19],1.07
same,composite z-score,[20],0.111
O=C(O)[C@H]1C[C@H]2C(=O)NCC(=O)N2[C@H]1c1ccc(O)cc1,composite z-score,[1],0.136
same,composite z-score,[2],0.202
same,composite z-score,[3],-0.0996
same,composite z-score,[4],-0.224
same,composite z-score,[5],-0.424
same,composite z-score,[6],-0.235
same,composite z-score,[7],1.4
same,z-score,[8],3.81 (inactive)
same,composite z-score,[9],0.025
same,composite z-score,[10],-0.226
same,composite z-score,[11],0.294
same,z-score,[12],-0.512 (inactive)
same,z-score,[13],-0.81 (inactive)
same,z-score,[14],-0.373 (inactive)
same,composite z-score,[15],1.05
same,z-score,[16],1.68 (inactive)
same,composite z-score,[17],-0.025
same,composite z-score,[18],0.884
same,composite z-score,[19],0.55
same,composite z-score,[20],0.308
CC(=O)Nc1cc(Br)ccc1C(=O)O,composite z-score,[1],-0.135
same,composite z-score,[2],-0.387
same,composite z-score,[3],0.0308
same,composite z-score,[4],0.239
same,composite z-score,[5],0.425
same,composite z-score,[6],0.541
same,composite z-score,[7],0.748
same,z-score,[8],0.466 (inactive)
same,composite z-score,[9],0.353
same,composite z-score,[10],-0.221
same,composite z-score,[11],0.183
same,z-score,[12],-0.0103 (inactive)
same,z-score,[13],0.331 (inactive)
same,z-score,[14],0.178 (inactive)
same,composite z-score,[15],1.33
same,z-score,[16],-0.18 (inactive)
same,composite z-score,[17],-0.0006
same,composite z-score,[18],0.201
same,composite z-score,[19],0.482
same,composite z-score,[20],-0.156
CC(C)C(=C=CC[C@H](O)c1cccc(OCCO)c1)C[C@H](O)COCc1ccccc1,composite z-score,[1],-0.222
same,composite z-score,[2],0.0852
same,composite z-score,[3],-0.095
same,composite z-score,[4],0.659
same,composite z-score,[5],-0.139
same,composite z-score,[6],1.67
same,composite z-score,[7],1.13
same,z-score,[8],0.724 (inactive)
same,composite z-score,[9],-0.22
same,composite z-score,[10],-0.0994
same,composite z-score,[11],0.975
same,z-score,[12],-0.0398 (inactive)
same,z-score,[13],0.299 (inactive)
same,z-score,[14],-0.623 (inactive)
same,composite z-score,[15],1.92
same,z-score,[16],0.299 (inactive)
same,composite z-score,[17],-0.0616
same,composite z-score,[18],0.551
same,composite z-score,[19],-0.243
same,composite z-score,[20],-0.081
